Consider 92 compounds from ChEMBL document CHEMBL1157539, “Thousands of chemical starting points for antimalarial lead identification” (Nature, 2010).

In all, about 13,000 compounds were measured (“IFI”: median about 4, highest 2% from about 17 on). The entries come from a sample that favours the highest values as a whole.

The experiment can be described thus: GSK_TCMDC: Inhibition Frequency Index (IFI). The number of non-kinase HTS assays where a compound showed > 50 % inhibition, expressed as a percentage of the number of such assays in which the compound was tested. It counts as functional.
As to `COc1ccc2ncc(F)c(CCN3CC(O)C(CNCc4ccccc4)C3)c2n1` (configuration not stated), the IFI worked out at 2.94%.

Turning to `Cc1cc(N(C)C)nc(Nc2ccc(NS(=O)(=O)c3ccccc3)cc2)n1`, the IFI amounted to 9.62%.

Regarding `COc1ccccc1C1CCN(C2CCC(NC(=O)c3cc4cc(C(C)C)ccc4[nH]3)CC2)CC1` (configuration not stated), the IFI is 18%.

`N=C(NCCCc1ccccc1)c1cccc(C(=N)NCCCc2ccccc2)n1` displayed an IFI of 1.47%.

With `Cc1nc(-c2cccc(Nc3nccc(NCC(O)c4cccc(C(F)(F)F)c4)n3)c2)cs1` (configuration not stated), the IFI came out at 11%.

Take `CCCCN(CCCC)CCCN(CCCN(CCCC)CCCC)c1cc(C)nc(Nc2ccc3cc(Br)ccc3c2)n1`: the IFI came to 15.2%.

The compound `O=C(Nc1ccc2c(c1)CCNCC2)c1ccc(-c2ccc(Cl)cc2)cc1` returned an IFI of 9.66%.

Consider `CC1CN(c2cccc3c2nc(-c2cncc(C#N)c2)n3CCNCc2ccccc2)CC(C)O1` (configuration not stated), for which the IFI came to 0%.

For the compound `COc1cc(CNCCCCCCNCc2cc(OC)c(OC)c3ccccc23)c2ccccc2c1OC`, the IFI came out at 7.41%.

For `CC(=NNC(S)=Nc1ccccc1Cl)c1ccccn1`, the IFI is 6.57%.

`O=C(Nc1cccc(C(F)(F)F)c1)c1cccc2nc(C(F)(F)F)[nH]c12` displayed an IFI of 16.4%.

For `COc1ccc(-c2ccccc2CNc2nc(NCCc3ccc(O)cc3)nc(N3CCNCC3)n2)cc1`, the IFI amounted to 13.4%.

`FC(F)(F)c1cccc(CCNc2nccc(NCc3ccc(Cl)cc3Cl)n2)c1`: the IFI turned out to be 25%.

`O=[N+]([O-])c1ccc(N/C(=N\c2ccccc2Br)NC2CCCc3ccccc32)c(O)c1` (configuration not stated): the IFI came to 4.17%.

For the compound `Cc1cc(=O)[nH]c(-n2nc(C)cc2NC(=O)C2(c3ccc(Cl)cc3)CCCC2)n1`, the IFI came out at 19.2%.

In the case of `CC(C)COc1ccc(Cl)cc1Cc1ccc(-c2nc3cnc4ccccc4c3[nH]2)o1`, the IFI was 7.23%.

`CC(C)(C)CCN1CCC(NC(=O)c2ccc(-c3cccc(C(F)(F)F)c3)s2)CC1` registered an IFI of 15.8%.

`COCCN1CCN(Cc2ccc(-c3ccc(-c4nc5cccc(C)c5[nH]4)s3)cc2)CC1` displayed an IFI of 6.86%.

Consider `COc1ccc(CCNC(C)Cc2ccc(C(=O)Nc3ccc(CC(C)NCCc4cccc(Cl)c4)cc3)cc2)cc1` (configuration not stated), for which the IFI is 9.86%.

For `CC(Cc1ccc(CN2CCN(Cc3ccccc3)CC2)cc1)NCC(O)c1cccc(C(F)(F)F)c1` (configuration not stated), the IFI came out at 9.15%.

As to `CN(C)Cc1ccc(-c2cccc(Nc3nccc(NCC(O)c4ccccc4)n3)c2)cc1` (configuration not stated), the IFI came to 11.2%.

As for `CCN(CC)CCCCCNc1c2ccc(Cl)cc2nc2ccc(OC)cc12`, the IFI was found to be 8.03%.

Regarding `CS(=O)(=O)CCNCc1nc(-c2ccc3c(Nc4ccc(F)c(O)c4)ccnc3c2)cs1`, the IFI turned out to be 3.73%.

As to `Cc1ccccc1C1CCN(C2CCC(NC(=O)c3cc(-c4ccc(Cl)cc4)cs3)CC2)CC1` (configuration not stated), the IFI was found to be 22.4%.

`Oc1ccc(CCNc2nc(NCc3ccccc3-c3ccc(F)cc3)nc(N3CCNCC3)n2)cc1` returned an IFI of 13.6%.

`O=C(Nc1ccc(Cl)c(C(F)(F)F)c1)NC1CCN(CCCCCNC(=O)C2CC2c2ccc(Cl)c(Cl)c2)CC1` (configuration not stated) had an IFI of 17.1%.

Compound `O=C(NCCOc1ccccc1)[C@H](Cc1ccccc1)Nc1ccnc(NCC2CCCCC2)n1` returned an IFI of 20%.

Regarding `Cc1ccc(NC(=O)c2ccc(Cl)cc2)cc1-c1ccc(C(=O)Nc2ccncc2)cc1`, the IFI stood at 15.5%.

For `COc1c(CCNCCCCNCCc2cc(Cl)c3ccccc3c2OC)cc(Cl)c2ccccc12`, the IFI came out at 19%.

For the compound `COCCN1CCN(Cc2ccc(-c3ccc(-c4nc5cc(F)ccc5[nH]4)cc3)cc2)CC1`, the IFI was found to be 4.9%.

`CCCCCCCNc1cc(C)nc2ccc(OC)cc12` had an IFI of 7.3%.

With `CCCCN(CCCC)/C(=N/c1cccc(Cl)c1Cl)Nc1ccc(C#N)cc1O`, the IFI was 7.14%.

Turning to `CCn1c(-c2nonc2N)nc2c(-c3cccc(NC(=O)Nc4ccccc4OC)c3)ncc(OCCCN)c21`, the IFI worked out at 20.5%.

Compound `Fc1ccc2[nH]c(-c3cccc(-c4ccc(CNCc5ccccc5)cc4)c3)nc2c1` registered an IFI of 8.57%.

In turn, `COc1cc(NCCCNCC2c3ccccc3Oc3ccccc32)nc2ccccc12` registered an IFI of 20.8%.

Turning to `Cc1cccc2nc(-c3cccc(-c4ccc(NC(=O)Nc5ccc(Cl)c(Cl)c5)cc4)c3)[nH]c12`, the IFI came out at 7.07%.

For the compound `COc1cccc(NC(=O)Nc2ccc(-c3oc(C(=O)NCC(c4ccccc4)N(C)C)cc3-c3ccncc3)cc2)c1` (configuration not stated), the IFI was determined as 6.85%.

Compound `N=C1N=C(N)NC2(CCCCC2)N1OCCOc1ccc(Cc2ccccc2)cc1` came in with an IFI of 27.6%.

Consider `COc1c(CNCCCCCCNCc2cc(Cl)c3ccccc3c2OC)cc(Cl)c2ccccc12`, for which the IFI is 19.4%.

With `Nc1ccc(-c2nc3cc(C4=N[C@H]5CCCC[C@H]5N4)ccc3o2)cc1[N+](=O)[O-]`, the IFI was found to be 1.41%.

`CCn1c(C(C)C)cc2c3c(N)nc(N)nc3ccc21` registered an IFI of 2.88%.

Compound `CN1CCN(CCNc2c3ccccc3nc3c2ccc2ccccc23)CC1` displayed an IFI of 6.99%.

In turn, `Cc1ccccc1CN1CCCN(Cc2ccc(C(=O)Nc3ccc(C(C)(C)C)cc3)cc2)CC1` gave an IFI of 18.4%.

Turning to `Cc1[nH]c(C)c(-c2ccc(OCc3cc(C(F)(F)F)cc(C(F)(F)F)c3)nc2)c(=O)c1Br`, the IFI was 5.36%.

As to `CCNC(C)(C)CN(Cc1ccc(-c2ccc(C(F)(F)F)cc2)cc1)C(=O)Cn1c(CCc2cccc(F)c2F)nc(=O)c2ccccc21`, the IFI worked out at 6.94%.

Turning to `Cc1cc(OCC2CCN(c3ncc(C(=O)NC4CC4)cc3Cl)CC2)ccc1F`, the IFI amounted to 9.8%.

In turn, `CCn1c(-c2nonc2N)nc2c(-c3cccc(NC(=O)Nc4ccc5c(c4)CCC5)c3)ncc(OCCCN)c21` came in with an IFI of 14.8%.

`Nc1c2ccccc2nc2ccc(Cl)cc12` came in with an IFI of 9.03%.

For the compound `FC(F)(F)c1cccc(Nc2nc3ccccc3nc2Nc2cccc(C(F)(F)F)c2)c1`, the IFI came out at 10%.

Compound `COc1ccc2c(OC)cccc2c1CNCCCCCCNCc1c(OC)ccc2c(OC)cccc12` registered an IFI of 13.7%.

In the case of `Nc1cc(/C=C/c2ccc([N+](=O)[O-])o2)nc2ccccc12`, the IFI worked out at 16.7%.

Compound `Oc1ccc(CCNc2nc(NCCCOc3ccccc3-c3ccc(C(F)(F)F)cc3)nc(N3CCNCC3)n2)cc1` came in with an IFI of 17.2%.

Regarding `CCOc1ccc2[nH]c(C)cc(=NN=Cc3ccccc3)c2c1`, the IFI came to 1.53%.

For `O=C(/C=C/c1ccc(Cl)c(Cl)c1)NCC[C@@H]1C[C@H]1CCN1CCC(c2c[nH]c3ccccc23)CC1`, the IFI was 12.3%.

`CC(=O)Nc1ccc(CN2CCC(NC(=O)c3ccc(-c4cccc(C(F)(F)F)c4)s3)CC2)cc1` displayed an IFI of 10.3%.

Consider `N=C(N)NC(=O)Nc1ccc(Cl)c(Cl)c1`, for which the IFI was 1.52%.

Turning to `O=c1[nH]ccc2nc(N[C@@H]3CCCNC3)nc(Nc3ccc(S(=O)(=O)N4CCOCC4)cc3)c12`, the IFI is 0%.

In turn, `Cc1ccc(F)c(OCC2CCN(c3ncc(C(=O)NC4CC4)cc3Cl)CC2)c1` returned an IFI of 17.3%.

`CCCCCCCCNCc1c(O)ccc2ccccc12` displayed an IFI of 7.69%.

Compound `CN(C)Cc1cccc(-c2ccc(Nc3nccc(NCC(O)c4ccccc4)n3)cc2)c1` (configuration not stated) yielded an IFI of 17.2%.

Turning to `COC(=O)c1ccc(CCC(C)NCC(O)c2cccc(Cl)c2)cc1` (configuration not stated), the IFI was 2.88%.

`COc1cc([N+](=O)[O-])ccc1NC(=O)Nc1ccc(OC(F)(F)F)cc1` yielded an IFI of 18.4%.

As to `N=C(N)Nc1ccc(OCCCCCOc2ccc(NC(=N)N)cc2)cc1`, the IFI came out at 3.13%.

`CCCCCCN(CCCCCC)CC(O)c1c(OC)ccc2ccccc12` (configuration not stated) came in with an IFI of 5.93%.

`Nc1c2c(nc3ccc(NC(=O)c4ccccc4)cc13)CCCC2` registered an IFI of 2.86%.

Turning to `COc1ccc(CC(Cc2ccc(OC)cc2)NCC(O)c2cccc(Cl)c2)cc1` (configuration not stated), the IFI stood at 4.86%.

In turn, `O=C(c1ccc([N+](=O)[O-])o1)N1CCC(Cc2ccc(C(F)(F)F)cc2)CC1` displayed an IFI of 9.52%.

Take `[O-][s+]1nc(NCCCN(Cc2cccs2)c2ccccn2)c(NCc2ccccc2)n1` (configuration not stated): the IFI was 4.83%.

`O=C(/C=C/c1ccc(Cl)c(Cl)c1)N1CCN(C(=O)Nc2ccc(F)c(Cl)c2)CC1`: the IFI was found to be 15.2%.

For `Oc1ccc(CCNCCCCCCNCCc2ccc(Br)cc2)cc1O`, the IFI turned out to be 5.15%.

`O=C(N[C@@H](Cc1ccccc1)[C@H](O)CNCCC(F)(F)F)c1cccc(CCC2CC2)c1` displayed an IFI of 6.1%.

Regarding `O=C(Cn1cc(C(F)(F)F)cc(Cl)c1=O)N1CCN(S(=O)(=O)c2ccc(Cl)cc2)CC1`, the IFI was found to be 0%.

`CCNc1cc(C)nc(Nc2ccc(NS(=O)(=O)c3ccccc3)cc2)n1` showed an IFI of 20.4%.

Compound `O=C(Nc1ccc(Cl)c(C(F)(F)F)c1)N[C@H]1CCN(CCCCCNC(=O)C2CC2c2ccc(Cl)c(Cl)c2)C1` (some centres not stated) displayed an IFI of 12.2%.

In turn, `CCn1c(-c2nonc2N)nc2c(-c3cccc(NC(=O)Nc4cccc(Cl)c4)c3)ncc(OCCCN)c21` registered an IFI of 17.6%.

Turning to `CC(C)COc1ccc(Cl)cc1Cc1nc(-c2nc3ccc(CN4CCCCC4)cc3[nH]2)co1`, the IFI worked out at 18.3%.

Regarding `Cc1cccc2nc(-c3ccc(-c4cccc(NC(=O)Nc5ccc(F)c(F)c5F)c4)cc3)[nH]c12`, the IFI was 2.91%.

Consider `O=C(Nc1cccc(-c2cccc(-c3ccc(F)cc3)n2)c1)c1ccc([N+](=O)[O-])o1`, for which the IFI was 19.1%.

Turning to `Cc1cc(Nc2ccncc2)n2nc(C)c(-c3ccc(Cl)cc3)c2n1`, the IFI worked out at 1.69%.

Consider `COc1cc2ccccc2cc1CCNCCCCNCCc1cc2ccccc2cc1OC`, for which the IFI came to 14.8%.

As to `CCc1c(CCNCCCCCCNC(C)Cc2ccc3c(c2CC)OCO3)ccc(OC)c1OC` (configuration not stated), the IFI was 10.7%.

Take `CC(=O)N1N=C(c2ccc(Cl)cc2)Sc2c1nc(-c1ccccc1)n2C(C)=O`: the IFI came out at 0%.

With `C[C@H](Cc1ccc(OCCCCCOc2ccc(C[C@@H](C)NC[C@H](O)c3cccc(Cl)c3)cc2)cc1)NC[C@H](O)c1cccc(Cl)c1`, the IFI worked out at 20.9%.

On to `CCOc1ccc2nc3cc([N+](=O)[O-])ccc3c(N)c2c1`, for which the IFI was determined as 6.34%.

On to `COc1ccc(CNCCc2cccs2)cc1-c1cccc(S(=O)(=O)NCCN2CCCC2)c1`, for which the IFI amounted to 9.8%.

`COc1ccccc1NC(=O)c1cc(C(=O)c2cc(Cl)ccc2O)cn(-c2ccccc2OC)c1=O` yielded an IFI of 0.97%.

Turning to `O=C(/C=C/c1ccc(Cl)c(Cl)c1)NCCCCCN1CCC(c2n[nH]c(-c3ccccc3)c2Br)CC1`, the IFI amounted to 12.9%.

In turn, `CCC(C)c1cccc(C(C)CC)c1OCCCON1C(N)=NC(N)=NC1(C)C` (configuration not stated) gave an IFI of 24.1%.

`COc1cc2ccccc2c(OC)c1CNCCCCCCNCc1c(OC)cc2ccccc2c1OC` displayed an IFI of 12.9%.

The compound `O=C(/C=C/c1ccc(Cl)c(Cl)c1)NCCCCCCN1CCCN(C(=O)Nc2ccc(C(F)(F)F)cc2)CC1` gave an IFI of 12.3%.

`O=C(Nc1ccc(Cl)c(C(F)(F)F)c1)Nc1ccc(Cl)c(C(F)(F)F)c1` showed an IFI of 12.7%.

In the case of `O=C(Nc1ccc2ccccc2c1)c1ccc(CN2CCC(Cc3ccccc3)CC2)cc1`, the IFI turned out to be 6.21%.
